From PubChem
A selection: hits, their analogues and other compounds. The true share with any hit is near 3.9%.
BoNT-A LC inh2: BoNT/A light chain protease inhibitors, primary screen, biochemical, flow cytometry, MLPCN library; 0.17% of 360,000 active; Botulinum neurotoxin type A light chain protease (Clostridium botulinum A str. ATCC 3502); inhibition, % at 10 µM; multiplex microsphere protease substrate cleavage
Anthrax LF inh2: Bacillus anthracis LF protease inhibitors, primary screen, biochemical, multiplex microsphere, MLPCN library. inhibition, % at 10 µM. AID 588501, 2011. multiplex microsphere protease cleavage assay. 0.12% of 360,000 active
Target sequence (P15917 whole entry, looked up): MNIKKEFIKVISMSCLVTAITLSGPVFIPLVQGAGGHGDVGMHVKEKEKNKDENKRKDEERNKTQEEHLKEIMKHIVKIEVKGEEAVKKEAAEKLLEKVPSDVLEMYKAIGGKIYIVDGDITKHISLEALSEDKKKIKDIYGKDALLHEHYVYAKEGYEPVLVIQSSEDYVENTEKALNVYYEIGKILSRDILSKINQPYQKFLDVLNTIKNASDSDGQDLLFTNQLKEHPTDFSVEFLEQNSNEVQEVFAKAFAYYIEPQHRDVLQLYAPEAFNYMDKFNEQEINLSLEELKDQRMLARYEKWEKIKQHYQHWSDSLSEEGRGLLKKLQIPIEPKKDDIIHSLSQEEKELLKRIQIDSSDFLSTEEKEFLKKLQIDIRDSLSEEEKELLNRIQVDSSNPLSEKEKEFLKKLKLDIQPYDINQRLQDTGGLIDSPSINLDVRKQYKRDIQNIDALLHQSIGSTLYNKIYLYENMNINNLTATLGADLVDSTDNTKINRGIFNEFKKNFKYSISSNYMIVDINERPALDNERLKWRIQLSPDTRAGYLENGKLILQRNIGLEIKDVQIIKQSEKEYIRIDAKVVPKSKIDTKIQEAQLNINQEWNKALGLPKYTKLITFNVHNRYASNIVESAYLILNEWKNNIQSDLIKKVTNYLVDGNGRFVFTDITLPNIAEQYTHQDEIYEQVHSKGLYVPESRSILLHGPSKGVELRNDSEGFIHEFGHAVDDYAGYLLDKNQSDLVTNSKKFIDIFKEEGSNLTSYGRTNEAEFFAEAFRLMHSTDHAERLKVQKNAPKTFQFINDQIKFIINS
BoNT-F LC inh: BoNT/F light chain protease inhibitors, primary screen, biochemical, flow cytometry, MLPCN library | inhibition, % at 10 µM | Multiplex microsphere protease cleavage assay | 0.22% of 360,000 active | Botulinum neurotoxin type F light chain protease (Clostridium botulinum); in the data active = inhibition above about 35%, passing the limit was not always enough; inconclusive = no clear call, values can overlap the other calls
Bead autofluor: compound fluorescence in toxin protease inhibitor counterscreen | compound autofluorescence counterscreen, microsphere flow cytometry; active compounds read high | AID 624483 | fluorescence intensity (no concentration beside the values) | 3.1% of 360,000 active; in the data active = fluorescence intensity above about 16000; inconclusive = no clear call, values can overlap the other calls
CCHFV vOTU inh: CCHFV vOTU protease inhibitors, primary screen, biochemical, Pep-AMC substrate, fluorescence. Crimean-Congo hemorrhagic fever virus L polyprotein viral ovarian tumor (vOTU) protease …. inhibition, % at 11.5 µM. 0.55% of 370,000 active. AID 651958, 2012; in the data active = inhibition above about 30%
3CLpro inhibitor: SARS-CoV 3CLpro protease inhibitors, primary screen, biochemical, quenched FRET; recombinant SARS-CoV 3CLpro, quenched FRET peptide cleavage; inhibition, % at 6 µM; 0.14% of 290,000 active; AID 1706, 2009; in the data active = inhibition above about 12%
A number is an active result; i = inactive; ? = inconclusive; nt = no result shown. Rule as the data show it, unless noted: active = inhibition above about 30%; inconclusive = no clear call, values can overlap the other calls; inactive = below that.

SMILES | BoNT-A LC inh2 | Anthrax LF inh2 | BoNT-F LC inh | Bead autofluor | CCHFV vOTU inh | 3CLpro inhibitor
O=C1C=C(Nc2ccc(O)cc2)CC(c2ccco2)C1 (centres undefined) | ? | i | i | 23693 | i | i
Cc1cc(C)nc(Nc2n[nH]c(COc3ccc4ccccc4c3)n2)n1 | i | i | i | 22079 | i | i
COc1ccc(C2=NOC3(CC(=O)N(c4ccc(F)cc4)C3=O)C2)c(OC)c1 (centres undefined) | i | i | i | i | i | i
Nc1ccc2nc(-c3cccc(-c4nc5ccc(N)cc5[nH]4)n3)[nH]c2c1 | i | i | ? | i | i | i
O=C(N/C(=C/c1cn(-c2ccccc2)nc1-c1ccccc1)C(=O)N1CCOCC1)c1ccccc1 | nt | nt | nt | nt | nt | i
O=C(O)C(c1ccccc1)N1C(=O)/C(=C\c2ccc(-c3ccccc3Cl)o2)SC1=S (centres undefined) | 41 | i | i | i | i | i
CCOC(=O)CSc1nc2cc(C(=O)N3CCCC3)ccc2c(=O)n1Cc1ccccc1 | i | i | i | i | i | i
O=C1C(Nc2ccccc2)=C/C(=N/S(=O)(=O)c2cccs2)c2ccccc21 | i | i | i | i | nt | i
CC(=O)c1ccc(NC(=O)c2ccn[nH]2)cc1 | i | i | i | 22226 | i | i
CC(C#N)On1c(SC(C)C#N)nc2ccccc2c1=O (centres undefined) | i | i | i | 25088 | i | i
CN(C)C(Cc1ccccc1)C(=O)c1ccc(-c2ccccc2)cc1 (centres undefined) | ? | i | i | 16369 | i | i
Nc1[nH]c(C(=O)c2ccc(Br)cc2)c(-c2c(F)cccc2F)c1C(=O)NCCc1c[nH]c2ccccc12 | nt | nt | nt | nt | i | nt
O=C(CSC(=S)N1CCCC1)Nc1ccc(Br)cc1Cl | i | i | 35 | ? | i | nt
CCOC(=O)Cn1cc(CN2CCS(=O)(=O)N(Cc3ccc(OC)cc3)C(C(=O)OC)C2)nn1 (centres undefined) | nt | nt | nt | nt | i | nt
Cc1csc(SCC(=O)Nc2ccc(Cl)cn2)n1 | i | i | i | i | i | i
COc1cccc(NC(=O)Nc2c(-c3ccc(F)cc3)nc3ncccn23)c1 | nt | nt | nt | nt | i | nt
CCC(=O)N1CCc2cc(Br)c(S(=O)(=O)N3CCC(C(=O)NC(C)(C)C)CC3)cc21 | nt | nt | nt | nt | i | nt
C#CCn1c(S(=O)(=O)Cc2ccc(F)cc2)nc(-c2ccccc2)c1-c1ccccc1 | i | i | i | 16327 | i | i
COc1ccc(C2C3=C(CC(C)(C)CC3=O)Nc3c2c(=O)[nH]c(=O)n3Cc2ccccc2)cc1OC (centres undefined) | i | i | i | 23655 | i | i
COC(=O)c1cc2c(c3c4ccccc4n(S(=O)(=O)c4ccc(C)cc4)c13)C(=O)N(C)C2 | nt | nt | nt | nt | i | nt
COC(=O)c1sccc1NC(=O)c1c(C)noc1C | i | i | i | 23485 | i | i
COC(=O)[C@]1(CNC(=O)Nc2ccc(C)c(Cl)c2)CC(=O)N(C)[C@@H]1c1ccccc1 | nt | nt | nt | nt | i | nt
c1ccc2cc(Cn3ccc4ccc(-c5ccc6cc[nH]c6c5)cc43)ccc2c1 | nt | nt | nt | nt | i | nt
CCCCCN1CCCCC(NC(=O)c2ccc(F)c(F)c2)C1=O (centres undefined) | nt | nt | nt | nt | i | nt
Cc1nnc(SCC(=O)Nc2nc(C(C)(C)C)cs2)s1 | ? | i | i | 21050 | i | i
SMILES | BoNT-A LC inh2 | Anthrax LF inh2 | BoNT-F LC inh | Bead autofluor | CCHFV vOTU inh | 3CLpro inhibitor
CSc1nc(C)cc(SCC(=O)Nc2ccccc2)n1 | i | i | i | 23915 | i | i
Cn1c(SC/C=C/c2ccccc2)nnc1-c1cccnc1 | nt | nt | nt | nt | i | nt
Cc1nc(SCC(=O)Nc2ccc3c(c2)OCCO3)c2oc3ccccc3c2n1 | i | i | i | 20676 | i | i
O=C(c1cc(Cl)cc(Cl)c1)N1CCC(Oc2cccnc2)CC1 | nt | nt | nt | nt | i | nt
COc1ccccc1N(CC(=O)Nc1ccc(S(=O)(=O)N2CCCCC2)cc1)S(C)(=O)=O | ? | i | i | 22900 | i | i
CCOC(=O)c1c(C)n(C)c2ccc(OCC(O)Cn3c(C)nc4ccccc43)cc12 (centres undefined) | ? | i | i | 23462 | i | i
Cc1ccccc1-n1c(=O)cc(N2CCc3ccccc3C2)[nH]c1=O | i | i | i | 19487 | i | i
COc1ccc(/C=C\C(=O)NCc2ccc3[nH]c(C)cc3c2)cc1OC | i | i | i | i | i | i
COC(=O)c1ccc(Cn2ccc3ccc(-c4ccc5ccn(Cc6ccc(OC)cc6)c5c4)cc32)cc1 | nt | nt | nt | nt | i | nt
COC(=O)Nc1ccc(=O)n(Cc2c(Cl)cccc2Cl)c1 | i | i | i | 23829 | i | i
COc1ccc(C(=O)Nn2c(SCC(=O)c3ccc(Cl)cc3)nc3ccccc3c2=O)cc1 | i | i | i | 20288 | i | i
Cc1ccc(NC(=S)NNC(=O)c2cnccn2)cc1 | nt | nt | nt | nt | i | nt
CCOC(=O)c1cccc(NC(=O)/C=C/c2cccc([N+](=O)[O-])c2)c1 | i | i | i | 19203 | i | i
COc1ccc(-c2nnn(CC(=O)N(Cc3ccccc3Cl)C(C(=O)NCC3CCCO3)c3ccco3)n2)cc1 (centres undefined) | i | i | i | 20046 | i | i
CC(NC(=O)OCc1ccccc1)C(=O)NCC1CCCO1 (centres undefined) | i | i | i | 22834 | i | i
Cc1nnc(SCc2ccc(F)cc2Cl)s1 | i | i | i | 19791 | i | i
Cc1ccc(S(=O)(=O)N(CC(=O)Nc2cccc([N+](=O)[O-])c2)C(=O)N2CCN(C)CC2)cc1 | i | i | i | 16418 | i | nt
Cc1cc(C)n(CC(=O)NN)n1 | i | i | i | i | i | i
C=CCN1C(=O)CS/C1=N/c1nccs1 | i | i | i | 21993 | i | i
CC(C)(Oc1cccc2ccccc12)C(=O)O | i | i | i | 17702 | i | i
COC(=O)C1=C(C)N(C)C(=NCc2ccccc2C(F)(F)F)NC1CCc1ccccc1 (centres undefined) | nt | nt | nt | nt | i | nt
CCOc1ccc2nc(NC(=O)C3(C)CC3(Br)Br)sc2c1 (centres undefined) | i | 36.1 | ? | i | i | nt
CN(Cc1ccccc1)c1cc2c(c3c1ccn3C)C1CCC2O1 (centres undefined) | i | i | i | i | i | nt
COc1ccc(NC(=O)c2oc3ccccc3c2NC(=O)c2ccc3c(c2)OCO3)cc1 | i | i | i | 22577 | i | i
COc1ccc(Cc2ccc(OC)c(N)c2)cc1N | i | i | i | i | i | i
SMILES | BoNT-A LC inh2 | Anthrax LF inh2 | BoNT-F LC inh | Bead autofluor | CCHFV vOTU inh | 3CLpro inhibitor
CC(C)=CCC/C(C)=C/CN1CC(=O)N2[C@H](C[C@@]3(n4ccc5ccccc54)c4ccccc4N(S(=O)(=O)c4ccccc4)[C@@H]23)C1=O | nt | nt | nt | nt | i | nt
COc1cccc(CN(CC(=O)NCC2CCCO2)C(=O)CNS(=O)(=O)c2ccccc2)c1 (centres undefined) | i | i | i | 16841 | i | i
O=c1c2ccccc2nnn1CSc1nc2cc(Cl)ccc2c(=O)n1Cc1ccco1 | nt | nt | nt | nt | i | i
COC(=O)[C@]12C[C@H](CC(=O)N3CCCC3)C(=O)N(Cc3cccc4ccccc34)C1=C[C@H](C1CCCC1)O[C@@H]2C | nt | nt | nt | nt | i | nt
CCn1c(SCc2nc3ccccc3[nH]2)nnc1-c1ccncc1 | i | i | i | i | i | i
Cc1ccc(-c2cc(-c3ccccc3)[nH]c(=S)c2C#N)cc1 | i | i | i | i | i | i
Cc1ccc(OCCNC(=O)C2CC(=O)N(c3ccc(C)cc3)C2)cc1 (centres undefined) | i | i | i | i | i | i
COc1ccc(C(C(=O)N(C)C2CCCC2)N(Cc2ccc(F)cc2)C(=O)c2csc3ccc(Cl)cc23)cc1OC (centres undefined) | nt | nt | nt | nt | i | nt
